According to PubChem BioAssay AID493233 (Broad Institute, 2011):
Results with a measured potency or affinity are listed apart. Activity calls are given as the source filed them. No rule for the calls is given here.

Target: Protein RecA (Mycobacterium tuberculosis (strain ATCC 25618 / H37Rv)) (UniProt P9WHJ3)
Test: RecA inhibition, Mycobacterium tuberculosis, GFP plate reader MOA with DTT, confirmatory (AID 493233)

Chain of Protein RecA (Mycobacterium tuberculosis (strain ATCC 25618 / H37Rv)) (P9WHJ3 whole entry, looked up): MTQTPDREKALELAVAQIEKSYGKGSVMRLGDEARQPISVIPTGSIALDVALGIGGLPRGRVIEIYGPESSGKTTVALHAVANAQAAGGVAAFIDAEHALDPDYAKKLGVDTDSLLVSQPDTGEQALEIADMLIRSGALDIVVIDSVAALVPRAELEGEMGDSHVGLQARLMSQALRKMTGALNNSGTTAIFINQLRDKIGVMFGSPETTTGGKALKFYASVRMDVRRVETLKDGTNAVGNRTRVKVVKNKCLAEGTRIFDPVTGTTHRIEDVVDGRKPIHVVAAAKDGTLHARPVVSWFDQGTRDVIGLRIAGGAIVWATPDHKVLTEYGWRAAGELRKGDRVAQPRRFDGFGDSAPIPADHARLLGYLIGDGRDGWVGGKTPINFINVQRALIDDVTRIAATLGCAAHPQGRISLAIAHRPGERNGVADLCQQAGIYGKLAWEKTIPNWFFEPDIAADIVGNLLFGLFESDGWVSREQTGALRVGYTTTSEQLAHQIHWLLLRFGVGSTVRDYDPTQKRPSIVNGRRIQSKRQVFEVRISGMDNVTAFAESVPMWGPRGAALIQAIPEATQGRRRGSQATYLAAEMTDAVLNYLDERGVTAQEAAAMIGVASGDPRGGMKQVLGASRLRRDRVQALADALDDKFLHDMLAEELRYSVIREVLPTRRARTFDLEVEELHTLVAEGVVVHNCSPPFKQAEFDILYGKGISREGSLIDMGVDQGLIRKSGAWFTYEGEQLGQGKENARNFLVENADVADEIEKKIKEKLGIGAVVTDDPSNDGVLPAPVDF

**Q.** With `C/C(=N\NC(=O)c1ccncc1)c1cc2ccccc2oc1=O` as the molecule, how does the outcome read?
**A.** inactive

**Q.** How did the outcome turn out when `Nc1cn(-c2ccccc2)nc1-c1ccc(F)cc1` was run?
**A.** inactive
